CF NFkB inh = inhibitors of PAF-induced NF-kB signaling, primary screen, cell-based, GFP fluorescence, uHTS; 360,000 compounds, 0.86% hits; AID 588850, 2011; KKLEB NF-kB-GFP reporter, GFP fluorescence overnight; inhibition, % at 5 µM;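 active = at least 50% inhibition at 5 µM, scaled per plate between neutral and stimulator controls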;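 note: PAF is a Pseudomonas aeruginosa culture filtrate used as stimulus; plate controls were PAF-stimulated DMSO wells for no effect and unstimulated DMSO wells for full effect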
HIF-2a block = HIF-2a reporter inhibitors, primary screen, luminescence, 786-0 RCC cells | 786-0 RCC cells HIF-2a reporter, luciferase luminescence, overnight | inhibition, % at 18.8 µM | AID 624352, 2012 | 360,000 compounds, 0.72% hits;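 active = inhibition of the luminescence signal of 40% or more relative to plate controls, in a single-dose primary screen at 18.75 µM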
Peg3 promoter = Peg3 promoter-driven luciferase inhibitors, primary screen, cell-based, HeLa, luciferase luminescence; HeLa PEG-Prom luciferase reporter, overnight; inhibition, % at 20 µM; 360,000 compounds, 1.7% hits; AID 588405, 2011;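 active = inhibition of at least 50% at 20 µM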
KKLEB tox = cytotoxicity in KKLEB CF airway cells, primary screen, cytotoxicity control for CF NF-kB inhibitor project, cell-based, uHTS, fluorescence assay plates | KKLEB CF airway cells viability, ATPlite luminescence, overnight; active compounds read low; cells stimulated with P. aeruginosa culture filtrate | 360,000 compounds, 0.36% hits | activity change (cytotoxicity), % at 5 µM | AID 602141, 2011;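 active = corrected activity change at or below -50% at 5 µM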
MITF TRPM1 inh = inhibitors of MITF-dependent TRPM1 promoter reporter, primary screen, cell-based, SK-MEL-5, single point, luciferase. SK-MEL-5 TRPM1 promoter luciferase, 24 h. inhibition, % at 12.5 µM. 330,000 compounds, 0.83% hits;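 active = mean inhibition across replicates of 60% or more, whatever share of single replicates reaches that level; inconclusive = some that reach 60%, reason not given; inactive = mean inhibition across replicates below 60%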
Shn3 inh set2 = reduction of Shn3 3'UTR firefly luciferase signal, primary screen, Schnurri-3 inhibitor project, cell-based, Clone20 osteoblasts, set 2 | Clone20 osteoblast Shn3 3'UTR firefly luciferase, 24 h | 360,000 compounds, 0.52% hits | inhibition, % at 12.5 µM | AID 588674, 2011;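 active = mean inhibition of at least 75% with every replicate also reaching 75%; inconclusive = mean inhibition at least 75% but some replicate below; inactive = mean inhibition below 75%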;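 note: 0% = median of neutral control wells and 100% = pilot-screen positive control compound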
Mdm2 MdmX conf = retested Mdm2-MdmX interaction blockers, confirmation, cell-based, luminescence, single concentration, set 2. inhibition, % at 8 µM. shares compounds with HIF-2a block. 740 compounds, 99% hits. SaOS-2 split-luciferase Mdm2/MdmX complementation. AID 504601, 2011;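 active = mean inhibition of the luminescence signal across two replicates at or above 26 percent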
HIF-2a inh conf = HIF-2a reporter inhibitor retest, confirmation, luminescence, 786-0 RCC cells; shares compounds with HIF-2a block; HIF-2a luciferase reporter luminescence, overnight; inhibition, % at 18.8 µM; 1,800 compounds, 56% hits; AID 651580, 2012;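 active = mean inhibition across four replicates of at least 40 percent at the single tested concentration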
HIF-1a counter = HIF-1a luciferase reporter signal reduction – MiaPaCa-2 cells, single concentration, counter-screen for HIF-2a inhibitor project, confirmation | shares compounds with HIF-2a block | MiaPaCa-2 HIF-1a luciferase reporter, desferoxamine, overnight | inhibition, % at 18.8 µM | 1,800 compounds, 72% hits;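 active = mean inhibition of the reporter signal across four replicates at the single tested dose of 50% or more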
An asterisk follows results filed as active; u = inconclusive; x = no result shown. This is a sample that favours compounds with a hit; in the whole collection about 2.8% have one here.

SMILES	CF NFkB inh	HIF-2a block	Peg3 promoter	KKLEB tox	MITF TRPM1 inh	Shn3 inh set2	HIF-2a inh conf	HIF-1a counter	others
COc1cccc(-n2c(SCC(=O)Nc3cc(C)on3)nc3c([nH]c4ccccc43)c2=O)c1	7.8	39.4*	28.0	-11.1	x	0.1	0.7	22.5
C/C(=N\NC(=O)C1COc2ccccc2O1)c1ccc(C)o1 (stereo not drawn)	4.3	-7.2	1.7	-4.5	6.0	-5.3	x	x
COc1cccc(CN2CCCC(C(=O)N3CCCCC3)C2)c1 (stereo not drawn)	-8.1	4.1	11.7	-3.6	-6.2	-23.6	x	x
Cc1cccc(CSC(Nc2ccc(F)cc2)=C(C#N)C#N)c1	42.4	-2.2	61.6*	-43.6	16.0	53.8	x	x	Mdm2 MdmX conf=94.2*
CCOC(=O)COc1ccc(S(=O)(=O)NCCC2=CCCCC2)cc1	10.0	54.1*	11.1	0.4	-6.7	-3.6	7.3	-0.6
CC1CCN(Cc2c(C(=O)N/N=C/c3cc(Br)ccc3O)nnn2-c2nonc2N)CC1	37.2	5.9	73.8*	-21.4	64.7*	u	x	x	Mdm2 MdmX conf=91.2*
CC(=O)Nc1ccc(-c2ccnc3c2CC(C(=O)NCC2CC2)O3)cc1 (stereo not drawn)	3.9	9.1	8.5	-19.4	x	6.0	x	x
Cc1cccc2sc(N(CCCN(C)C)C(=O)c3ccc(S(=O)(=O)N4CCc5ccccc5C4)cc3)nc12	33.0	14.0	30.2	-25.0	44.4	16.3	x	x
COc1ccc(OC)c(C(=O)/C=C/c2ccccc2C(F)(F)F)c1	-4.2	74.0*	102.3*	-14.0	15.0	-3.2	25.6	105.3*
Cc1cc(C)c(S(=O)(=O)Nc2ccc(Cl)cn2)c(C)c1	-0.7	21.2	15.9	0.5	10.2	1.6	x	x
COC(=O)c1sc(NC(=O)C2c3ccccc3Oc3ccccc32)c(C(=O)OC)c1C	22.7	17.4	-75.8	-20.3	6.7	81.0	x	x
COc1ccc(Cl)cc1CC1(C)C(=O)Nc2ccc(-c3ccccc3OC)cc21 (stereo not drawn)	16.6	-1.9	18.5	3.3	x	31.8	x	x
CCN(CC)CCCN1C(=O)C2C(C(=O)Nc3ccc(C(C)C)cc3)C3C=CC2(O3)C1C(=O)NC1CCCCC1 (stereo not drawn)	10.7	8.7	7.8	1.2	-13.1	-5.7	x	x
Cc1ccc(C(=O)OCC(=O)Nc2ccc(C)c(S(=O)(=O)N3CCCCC3)c2)c(O)c1	-11.9	19.8	17.5	-4.3	x	23.8	x	x
COc1cc(CNC(C)(C)CO)cc(Br)c1OCc1ccccc1	15.4	9.8	0.0	-3.6	-23.0	5.8	x	x
CC(NS(=O)(=O)OCC(Cl)(Cl)Cl)c1ccc(Br)cc1 (stereo not drawn)	-8.9	21.1	11.5	17.2	-0.8	14.8	x	x
CCSc1ccc(-c2cc(NC=O)c3ncc(-c4cccc(C(=O)NCCN(C)C)c4)n3c2)cc1	-29.6	92.1*	88.8*	-2.2	x	-11.4	-9.3	101.3*
COc1ccc(Cc2nnc(N/N=C/c3ccc(Br)cc3)[nH]c2=O)cc1OC	8.4	15.6	-0.1	-15.5	-12.3	x	x	x
COc1ccc(C(O)C(CN2CCOCC2)c2ccccc2)cc1F (stereo not drawn)	-0.4	4.8	12.4	9.0	6.5	9.2	x	x
CCCCN1C(=O)C(C(=O)OCc2ccccc2)CC2=C1CCCC2=O (stereo not drawn)	-1.0	7.1	-7.0	1.5	0.5	12.0	x	x
CC(Oc1ccccc1Cl)C(=O)Nc1ccc(S(=O)(=O)N2CCN(C)CC2)cc1 (stereo not drawn)	2.3	-66.4	-87.7	-4.0	-32.5	-64.5	x	x
Cc1nnc(NC(=O)c2nn(CC(C)C)c(=O)c3ccccc23)s1	-6.8	10.6	18.7	1.6	-0.9	15.6	x	x
Oc1cc(O)cc(-c2cc3ccc(O)cc3o2)c1	-7.9	40.5*	-242.8	-15.4	10.7	2.6	23.2	11.3
C=COC(=O)NC1CCc2cc(OC)c(OC)c(OC)c2-c2ccc(SC)c(=O)cc21 (stereo not drawn)	35.9	31.2	-15.8	0.8	50.8	-7.9	x	x
NNC(=O)CCN1CCCCC1	-3.2	69.5*	-6.0	-3.3	-4.6	-47.1	3.0	-0.8
SMILES	CF NFkB inh	HIF-2a block	Peg3 promoter	KKLEB tox	MITF TRPM1 inh	Shn3 inh set2	HIF-2a inh conf	HIF-1a counter	others
CC(=O)Nc1cc(-c2cccc(C(=O)NCCN(C)C)c2)cn2c(-c3cccc(C(F)(F)F)c3)cnc12	-78.9	94.9*	98.9*	-29.5	x	3.4	0.8	104.7*
COc1ccc(-n2nc3c(N4CCC(C(=O)NC5CCCCC5)CC4)nnc(C)c3c2C)cc1	-6.9	65.3*	71.2*	4.4	51.4	-4.2	5.4	60.1*
O=c1nc(/C=C/c2cc([N+](=O)[O-])ccc2Cl)cc(C(F)(F)F)[nH]1	-4.1	82.8*	20.0	34.5	-0.3	-20.0	61.4*	78.5*
FC(F)(F)c1nc2ccccc2n2c(-c3ccc(Cl)cc3)nnc12	75.8*	46.3*	51.0*	-55.5*	76.2*	-1.9	25.1	86.3*
O=C(c1ccccc1)c1c2c(cc3sc4ccccc4[n+]13)-c1cccc3cccc-2c13	-29.0	77.5*	100.9*	-36.0	85.5*	78.4	56.5*	98.2*
O=S1(=O)Nc2c(ccc3cccnc23)-c2ccccc21	52.3*	17.7	110.6*	12.0	76.6*	87.6*	x	x	Mdm2 MdmX conf=103.0*
Cc1ccc(S(=O)(=O)NCc2cccnc2)cc1C(=O)NC1CCCCC1	4.9	-6.0	10.4	1.1	-1.6	-5.2	x	x
